The supplement of paper PMC11634586
Structures can show the parent of a compound that is named as a salt.

Each compound was assayed on NCI-H1688 (assay: inhibition of cell viability relative to untreated control (fraction); higher = stronger growth inhibition, active = 0.5 or more). Conditions: 30 µM; 24 h.
Procedure: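 Natural product library (TargetMol, 640 compounds) screened on NCI-H1688 SCLC cells at 30 µM for 24 h; viability by CCK-8 absorbance at 450 nm, normalised to untreated control and expressed as inhibition rate (fraction). Compounds with >50% reduction in viability were selected as hits.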
With `O=C(O)[C@]1(O)C[C@@H](O)[C@@H](O)[C@H](O)C1` [Quinic acid] the “inhibition of cell viability” value was 0.126 (inactive). `COc1cc(-c2oc3cc(O)cc(O)c3c(=O)c2O)ccc1O` [Isorhamnetin] was tested, and the “inhibition of cell viability” value was -0.0139 (inactive). With `C[C@H](CCC(=O)NCC(=O)O)[C@H]1CC[C@H]2[C@@H]3[C@H](O)C[C@@H]4C[C@H](O)CC[C@]4(C)[C@H]3C[C@H](O)[C@]12C` [Glycocholic acid] the “inhibition of cell viability” value was -0.11 (inactive). With `C=C(C)[C@@H]1CC[C@]2(C)CC[C@]3(C)[C@H](CC[C@@H]4[C@@]5(C)CC[C@H](O)C(C)(C)[C@@H]5CC[C@]43C)[C@@H]12` [Lupeol] the “inhibition of cell viability” value was 0.287 (inactive). For `C=C1CC23CCC4C(C)(C(=O)OC5OC(CO)C(O)C(O)C5O)CCCC4(C)C2CCC1(OC1OC(CO)C(O)C(OC2OC(CO)C(O)C(O)C2O)C1OC1OC(C)C(O)C(O)C1O)C3` (stereo not given) [Dulcoside B], the “inhibition of cell viability” value was 0.0729 (inactive). In the case of `C[C@H](CCC(=O)NCCS(=O)(=O)O)[C@H]1CC[C@H]2[C@@H]3[C@H](O)C[C@@H]4C[C@H](O)CC[C@]4(C)[C@H]3C[C@H](O)[C@]12C` [Taurocholic acid sodium salt hydrate], the “inhibition of cell viability” value was -0.0242 (inactive). With `COc1c(O)cc(O)c2c(=O)cc(-c3ccccc3)oc12` [Wogonin] the “inhibition of cell viability” value was -0.0139 (inactive). In the case of `C=C1CC[C@H]2C(=C)CC[C@H]3C(=C)C(=O)O[C@@H]3[C@@H]12` [Dehydrocostus Lactone], the “inhibition of cell viability” value was 0.992 (active). `CC[C@H]1OC(=O)C[C@@H](O)[C@H](C)[C@@H](O[C@@H]2O[C@H](C)[C@@H](O[C@H]3C[C@@](C)(O)[C@@H](O)[C@H](C)O3)[C@H](N(C)C)[C@H]2O)[C@@H](CC=O)C[C@@H](C)C(=O)/C=C/C(C)=C/[C@@H]1CO[C@@H]1O[C@H](C)[C@@H](O)[C@@H](OC)[C@H]1OC` [Tylosin] was tested, and the “inhibition of cell viability” value was 0.0387 (inactive). `O=C(O)C=CC=Cc1ccccc1` [5-Phenyl-2,4-pentadienoic acid] was tested, and the “inhibition of cell viability” value was -0.102 (inactive). With `Cc1nc(C)c(C)nc1C` [Ligustrazine hydrochloride] the “inhibition of cell viability” value was -0.157 (inactive). For `Oc1cc(O)c2c(c1)O[C@H](c1ccc(O)c(O)c1)[C@@H](O)C2` [Cianidanol], the “inhibition of cell viability” value was 0.298 (inactive). With `CCc1c2c(nc3ccc(OC(=O)N4CCC(N5CCCCC5)CC4)cc13)-c1cc3c(c(=O)n1C2)COC(=O)[C@]3(O)CC` [Irinotecan] the “inhibition of cell viability” value was 0.684 (active). With `OC[C@H]1O[C@@H](Oc2ccc(O)cc2)[C@H](O)[C@@H](O)[C@@H]1O` [Arbutin] the “inhibition of cell viability” value was -0.263 (inactive). With `COc1ccc2[nH]cc(CCNC(C)=O)c2c1` [Melatonine] the “inhibition of cell viability” value was 0.177 (inactive). For `C[C@@]12C[C@@]3(O)O[C@@H](O1)[C@]1(COC(=O)c4ccccc4)[C@H]3C[C@@]12O[C@@H]1O[C@H](CO)[C@@H](O)[C@H](O)[C@H]1O` [Paeoniflorin], the “inhibition of cell viability” value was 0.068 (inactive). For `CC(C)(CO)[C@@H](O)C(=O)NCCCO` [Dexpanthenol], the “inhibition of cell viability” value was -0.126 (inactive). In the case of `COc1cc(O)cc(OC)c1OC` [3,4,5-Trimethoxyphenol], the “inhibition of cell viability” value was 0.0652 (inactive). In the case of `O=C(O)c1cc(O)ccc1O` [Gentisic acid], the “inhibition of cell viability” value was -0.166 (inactive). In the case of `CC[C@H]1OC(=O)[C@H](C)[C@@H](O[C@H]2C[C@@](C)(OC)[C@@H](O)[C@H](C)O2)[C@H](C)[C@@H](O[C@@H]2O[C@H](C)C[C@H](N(C)C)[C@H]2O)[C@](C)(O)C[C@@H](C)CN(C)[C@H](C)[C@@H](O)[C@]1(C)O` [Azithromycin dihydrate], the “inhibition of cell viability” value was 0.037 (inactive). In the case of `CCCCCCCCCCCCCCCCCCOCC(O)CO` (stereo not given) [Batyl alcohol], the “inhibition of cell viability” value was -0.0252 (inactive). In the case of `COc1c2ccoc2cc2oc(=O)ccc12` [Bergapten], the “inhibition of cell viability” value was 0.298 (inactive). In the case of `OC1OC[C@@H](O)[C@@H](O)[C@@H]1O` (stereo partly drawn) [D(-)-Arabinose], the “inhibition of cell viability” value was 0.0239 (inactive). With `O=C(O[C@@H]1Cc2c(O)cc(O)cc2O[C@@H]1c1cc(O)c(O)c(O)c1)c1cc(O)c(O)c(O)c1` [(-)-Epigallocatechin Gallate] the “inhibition of cell viability” value was 0.0795 (inactive). For `CC1(C)CC[C@]2(C(=O)O)[C@H](O)C[C@]3(C)C(=CC[C@@H]4[C@@]5(C)CC[C@H](O)[C@@](C)(C=O)[C@@H]5CC[C@]43C)[C@@H]2C1` [Quillaic Acid], the “inhibition of cell viability” value was 0.0942 (inactive). For `O=C(O)c1ccc(O)c(O)c1` [Protocatechuic acid], the “inhibition of cell viability” value was 0.00558 (inactive). In the case of `CCNC(=O)CC[C@H](N)C(=O)O` [L-Theanine], the “inhibition of cell viability” value was -0.151 (inactive). With `CC(C)=CCC[C@](C)(O[C@@H]1O[C@H](CO)[C@@H](O)[C@H](O)[C@H]1O)[C@H]1CC[C@]2(C)[C@@H]1[C@H](O)C[C@@H]1[C@@]3(C)CC[C@H](O)C(C)(C)[C@@H]3[C@@H](O[C@@H]3O[C@H](CO)[C@@H](O)[C@H](O)[C@H]3O)C[C@]12C` [Ginsenoside Rg1] the “inhibition of cell viability” value was -0.0362 (inactive). `N[C@H]1C(O)O[C@H](CO)[C@@H](O)[C@@H]1O` (stereo not given in full) [Glucosamine sulfate] was tested, and the “inhibition of cell viability” value was 0.381 (inactive). `OC[C@H]1O[C@@](CO)(O[C@H]2O[C@H](CO)[C@@H](O)[C@H](O)[C@H]2O)[C@@H](O[C@H]2O[C@H](CO)[C@@H](O)[C@H](O)[C@H]2O)[C@@H]1O` [Melezitose] was tested, and the “inhibition of cell viability” value was -0.0856 (inactive). In the case of `COC(=O)C1=CC[C@@]23CC[C@@H]([C@@](C)(/C=C/C=C(\C)C(=O)O)OC2=O)[C@@]3(OC(C)=O)CC1` [Pseudolaric Acid B], the “inhibition of cell viability” value was 0.813 (active). In the case of `N[C@@H](Cc1c[nH]c2ccccc12)C(=O)O` [L-Tryptophan], the “inhibition of cell viability” value was -0.199 (inactive). With `COc1ccc(/C=C\c2cc(OC)c(OC)c(OC)c2)cc1O` [Combretastatin A4] the “inhibition of cell viability” value was 0.823 (active). In the case of `OC[C@H]1O[C@H](O[C@]2(CCl)O[C@H](CCl)[C@@H](O)[C@@H]2O)[C@H](O)[C@@H](O)[C@H]1Cl` [Sucralose], the “inhibition of cell viability” value was 0.0847 (inactive). In the case of `C[C@H](CC[C@@H](O[C@@H]1O[C@H](CO[C@@H]2O[C@H](CO)[C@@H](O)[C@H](O)[C@H]2O)[C@@H](O)[C@H](O)[C@H]1O[C@@H]1O[C@H](CO)[C@@H](O)[C@H](O)[C@H]1O)C(C)(C)O)[C@H]1CC[C@@]2(C)[C@@H]3CC=C4[C@@H](CC[C@H](O[C@@H]5O[C@H](CO[C@@H]6O[C@H](CO)[C@@H](O)[C@H](O)[C@H]6O)[C@@H](O)[C@H](O)[C@H]5O)C4(C)C)[C@]3(C)[C@H](O)C[C@]12C` [Mogroside V], the “inhibition of cell viability” value was 0.121 (inactive). `C=C(C)[C@@H]1CC[C@]2(CO)CC[C@]3(C)[C@H](CC[C@@H]4[C@@]5(C)CC[C@H](O)C(C)(C)[C@@H]5CC[C@]43C)[C@@H]12` [Betulin] was tested, and the “inhibition of cell viability” value was 0.831 (active). For `COc1ccc([C@@H]2CC(=O)c3c(O)cc(O[C@@H]4O[C@H](CO)[C@@H](O)[C@H](O)[C@H]4O[C@@H]4O[C@@H](C)[C@H](O)[C@@H](O)[C@H]4O)cc3O2)cc1O` [Neohesperidin], the “inhibition of cell viability” value was 0.00547 (inactive). For `NC(N)=O`, the “inhibition of cell viability” value was -0.0194 (inactive). `O=C(O)[C@@H](O)[C@H](O)[C@H](O)[C@@H](O)C(=O)O` [Mucic Acid] was tested, and the “inhibition of cell viability” value was 0.0761 (inactive). In the case of `COc1cc2c(cc1OC)[C@@H]1Cc3ccc(OC)c(OC)c3CN1CC2` [Rotundine, TETRAHYDROPALMATINE HYDROCHLORIDE], the “inhibition of cell viability” value was -0.254 (inactive).
